Bioassay records deposited in PubChem by National Center for Advancing Translational Sciences (NCATS).
AmpC no deterg: blocks E. coli AmpC beta-lactamase in detergent-free assay; P00811; AmpC nitrocefin hydrolysis, absorbance 480 nm, 0.0001% Triton; Potency, µM (top dose mostly 57.1 µM), hits mostly inhibitors; actives 0.52% (n = 330,000); AID 485341; also: nearly all actives have a fitted effect of over 20% in size
Target sequence (P00811 whole entry, looked up): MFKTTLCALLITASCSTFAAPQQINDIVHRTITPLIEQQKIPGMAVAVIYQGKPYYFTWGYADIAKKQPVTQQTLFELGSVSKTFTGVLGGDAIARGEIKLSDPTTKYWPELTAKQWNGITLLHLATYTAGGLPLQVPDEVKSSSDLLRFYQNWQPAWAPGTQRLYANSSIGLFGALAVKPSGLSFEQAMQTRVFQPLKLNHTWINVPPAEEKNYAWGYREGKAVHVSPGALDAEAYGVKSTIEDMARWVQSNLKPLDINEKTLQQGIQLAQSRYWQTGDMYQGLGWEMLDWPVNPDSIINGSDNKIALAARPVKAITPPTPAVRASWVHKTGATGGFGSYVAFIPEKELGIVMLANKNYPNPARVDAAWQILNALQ
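20 mM phosphate pH 7.0 + 0.01% (detergent screen) or 0.0001% Triton X-100; 5.3 nM AmpC reagent; cpd preinc 15 min RT; nitrocefin (800 uM stock) to start; A480 q20 s × 4 min; Activity was normalised to no-enzyme and no-compound control wells.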
Sm TGR inh: S. mansoni TGR enzyme inhibition; purified TGR, DTNB reduction, TNB absorbance 405 nm; Potency, µM (highest dose often 114 µM), actives largely listed as inhibitors; actives 3% (n = 360,000); also: nearly all actives have a fitted effect of over 60% in size
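Kinetic colorimetric format: TGR-catalysed, NADPH-driven DTNB reduction monitored via TNB absorbance. Enzyme dispensed at 20 nM; compound exposure 15 min at room temperature before reaction start.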
AmpC detergent: inhibitors of E. coli AmpC beta-lactamase with detergent; AmpC hydrolysis of nitrocefin, absorbance 480 nm, 0.01% Triton; actives 0.041% (n = 370,000); Potency, µM (doses to about 114 µM), actives largely listed as inhibitors; also: nearly all actives have a fitted effect of over 25% in size
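20 mM phosphate pH 7.0 + 0.01% (detergent screen) or 0.0001% Triton X-100; 5.3 nM AmpC reagent; cpd preinc 15 min RT; nitrocefin (800 uM stock) to start; A480 q20 s × 4 min; Activity was normalised to no-enzyme and no-compound control wells.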
AMA1-RON2 inh: AMA1-RON2 (P. falciparum) interaction inhibition; AlphaScreen AMA1-biotinylated RON2 peptide binding; Potency, µM (highest dose often 58.2 µM), hits mostly inhibitors; actives 0.2% (n = 360,000); also: nearly all actives have a fitted effect of over 45% in size
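AMA1 (3D7) with his tag at 25 nM final met compounds first, then biotinylated RON2 peptide at 25 nM; detection used donor plus acceptor beads, 10 µg/mL apiece, read by AlphaScreen after 30 min at room temperature.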
RE007 growth inh: less growth of the S. pombe RE007 Vpr strain | AID 651644 | actives 0.21% (n = 360,000) | S. pombe RE007 Vpr strain, BacTiter-Glo ATP luminescence, 24 h | Potency, µM (doses to about 92.2 µM), usual class: inhibitors; active = well fitted falling curve with a large enough effect; inconclusive = small, poorly fitted or top-dose-only effect; inactive = no such curve, though single readings can be large or run the other way; also: nearly all actives have a fitted effect of over 50% in size
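Fission yeast strain RE007, carrying one chromosomally integrated HIV-1 vpr copy, was seeded at OD 0.01 in PMG+AL medium with 23 nL pinned compound. After 24 h at 30 °C and 99% humidity, viability was read by BacTiter-Glo luminescence.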
Of the large screens only hits and unclear results are named; the others gave an inactive call; ! = not confirmed by another sample. A selection: hits, their analogues and other compounds. The true share with any hit is near 3.2%. Unless noted, calls follow the shape of the dose curve; as a rule, active = well fitted curve in the direction sought with a large enough effect; inconclusive = small, poorly fitted or top-dose-only effect, or another doubt; inactive = no such curve, though single readings can be large; an effect the other way counts as inactive or inconclusive.

COc1cc(Nc2ncc3c(n2)CCN(Cc2ccc(OC(C)C)c(OC)c2)C3)cc(OC)c1	none (no result: AmpC no deterg, AMA1-RON2 inh, RE007 growth inh)
CSC1=C(C#N)C(=O)NC(c2ccc(Cl)cc2)S1 (centres undefined)	Sm TGR inh 10µM
O=C(c1ccc(-c2cccc([N+](=O)[O-])c2)o1)N1CCN(c2ccc([N+](=O)[O-])cc2)CC1	none
COc1ccc(C2/C=C\CN(Cc3ccco3)CC(=O)N2Cc2ccc(F)cc2)cc1 (centres undefined)	Sm TGR inh 32µM
O=C(Cn1ncc(Cl)c(Cl)c1=O)N1CCN(Cc2ccccc2)CC1	Sm TGR inh 8.9µM
COc1ccccc1-c1cc(C(F)(F)F)nc(S(=O)(=O)CCCC(=O)N2CCOCC2)n1	Sm TGR inh 32µM, AmpC detergent inconclusive
CC(=O)O[C@H]1CCC2C3CC[C@H]4[C@@H](O)[C@H](O)CC[C@]4(C)C3CC[C@@]21C (some centres undefined)	none (no result: AmpC no deterg, Sm TGR inh, AmpC detergent)
COC(=O)Cn1c(C)nc([N+](=O)[O-])c1Br	Sm TGR inh 6.3µM
CCN(CC)C(=O)c1ccc(S(=O)(=O)Cc2ccc(C)cc2)c([N+](=O)[O-])c1	Sm TGR inh 7.9µM
CC(=O)N(Cc1ccc(F)cc1)C1=C(NCc2ccccc2)C(=O)c2ccccc2C1=O	AMA1-RON2 inh inconclusive, RE007 growth inh 7.1µM
CSc1ncc(C(=O)NCc2cccc(Br)c2)c(-c2ccccc2)n1	none (no result: AmpC no deterg, AMA1-RON2 inh, RE007 growth inh)
CCc1ccc(CN(Cc2cn[nH]c2-c2ccc(OC)cc2)C(=O)Nc2ccc(Br)cc2)cc1	none (no result: AmpC no deterg, AMA1-RON2 inh, RE007 growth inh)
NC(=O)C1CCN(C2=C(Cl)C(=O)c3ccccc3C2=O)CC1	Sm TGR inh 0.45µM
CCOC(=O)C1(CC2CCCCO2)CCN(Cc2ccccc2-c2ccco2)CC1 (centres undefined)	Sm TGR inh 40µM
O=C(CBr)Nc1c2c(nn1-c1ccccc1)CSC2	Sm TGR inh 35µM
O=C(c1ccc(NC(=S)Nc2ccc(Cl)c(Cl)c2)cc1)N1CCCC1	Sm TGR inh inconclusive, AmpC detergent inconclusive
COc1ccc(C(=O)n2nnc3ccccc32)cc1Br	Sm TGR inh inconclusive
O=C(c1ccc2c(c1)OCO2)n1nnc2ccccc21	Sm TGR inh 10µM, AmpC detergent inconclusive (no result: AMA1-RON2 inh, RE007 growth inh)
Cc1ccc(S(=O)(=O)Cc2ccc(C(=O)NCCc3ccc(Cl)cc3)o2)cc1	none (no result: AmpC no deterg, AMA1-RON2 inh, RE007 growth inh)
CCc1ccc(-n2nc3ccc(NC(=O)c4cc5ccccc5o4)cc3n2)cc1	none (no result: AmpC no deterg, AMA1-RON2 inh, RE007 growth inh)
Cc1cccc(N2CCN(C(=O)c3noc4c3COc3ccc(C)cc3-4)CC2C)c1 (centres undefined)	Sm TGR inh 5.6µM!
Fc1ccccc1/C=N/N1CCN(Cc2ccccc2Cl)CC1	AMA1-RON2 inh inconclusive
O=C(c1ccco1)N1CCN(Cc2csc(-c3ccccc3Cl)n2)CC1	Sm TGR inh 50.1µM, RE007 growth inh inconclusive
N#CCSc1nc2ccccc2c(=O)n1CCCC(=O)NCc1ccco1	none
COCCn1nnnc1C(c1cccs1)N1CCN(c2nc3ccccc3s2)CC1 (centres undefined)	none
COc1ccc(N2CSC3=C(C#N)C(c4ccc(OC)c(OC)c4)CC(=O)N3C2)c(OC)c1 (centres undefined)	Sm TGR inh 7.9µM, AmpC detergent inconclusive
CC(NS(=O)(=O)c1ccc(Br)cc1)C(c1cccs1)N1CCN(C)CC1 (centres undefined)	AmpC no deterg 44.7µM, AmpC detergent inconclusive
COCCn1c(CCC(=O)O)ccc1-c1cccs1	Sm TGR inh 14µM
CN(C(=O)COC(=O)c1ccc(C(C)(C)C)cc1)C1CCS(=O)(=O)C1 (centres undefined)	none
CCC1(CC)NC(=O)N(CC(=O)NC(=O)NCc2ccccc2)C1=O	Sm TGR inh 22.4µM
CCN(CC)S(=O)(=O)c1ccc2c(c1)N(CC(=O)NCCCN1CCN(c3cc(Cl)ccc3C)CC1)C(=O)CO2	none (no result: AmpC no deterg, AMA1-RON2 inh, RE007 growth inh)
Cc1cc(C)c2c(=O)n(CC(=O)Nc3cccc(F)c3)sc2n1	AmpC no deterg inconclusive, AmpC detergent 79µM
CC(OC(=O)/C=C/c1ccc2ccccc2n1)C(=O)N(C)c1ccccc1 (centres undefined)	AmpC detergent inconclusive
CS(=O)(=O)c1nc(-c2ccccc2)cc(C(F)(F)F)n1	Sm TGR inh 10µM, AmpC detergent inconclusive
Cc1ccc(CSc2nc(-c3ccc(C(C)(C)C)cc3)nc3cc(=O)[nH]n23)cc1	none (no result: AmpC no deterg, AMA1-RON2 inh, RE007 growth inh)
COc1cc(/C=C2\C(=O)NC(=O)N(c3ccccc3)C2=O)cc(OC)c1OC	Sm TGR inh inconclusive
Cc1ccc2occ(-c3cc(-c4ccc(Cl)cc4)nc4c3COc3ccccc3-4)c(=O)c2c1	none (no result: AmpC no deterg, AMA1-RON2 inh, RE007 growth inh)
c1ccc(-c2cn3nc(-c4ccccc4)sc3n2)cc1	none (no result: AmpC no deterg, Sm TGR inh, AmpC detergent)
O=C(Nc1ccc2nc(SCC(=O)N3CCOCC3)sc2c1)c1cccc(Cl)c1	none (no result: AmpC no deterg, AMA1-RON2 inh, RE007 growth inh)
CNC(=O)c1c(C)[nH]c(=S)c(C#N)c1-c1ccco1	Sm TGR inh 32µM
Cc1nc([N+](=O)[O-])c(Br)n1Cc1ccccc1	Sm TGR inh 2.5µM
COc1ccc2c(c1)c(=O)c(S(=O)(=O)c1ccccc1)cn2CC(=O)Nc1ccc(C)c(Cl)c1	none (no result: AmpC no deterg, AMA1-RON2 inh, RE007 growth inh)
O=C(CCl)N(c1ccccc1)c1ccccc1	Sm TGR inh 1.3µM
Cc1ccc(-c2ccc(/C=C3/NC(=O)NC3=O)o2)cc1[N+](=O)[O-]	AmpC detergent inconclusive
Cc1ccc(S(=O)(=O)Cc2ccc(C(=O)N3CCN(Cc4ccccc4)CC3)o2)cc1	Sm TGR inh 35µM, AmpC detergent inconclusive (no result: AMA1-RON2 inh, RE007 growth inh)
O=C(N1CCOCC1)n1nnc2ccccc21	AmpC no deterg 13µM, AmpC detergent 45µM
Cc1cc(NS(=O)(=O)c2ccc(NC(=S)NC(=O)c3cccnc3)cc2)no1	RE007 growth inh inconclusive
C=CCn1c(=S)[nH]c2scc(-c3ccc(C)o3)c2c1=O	Sm TGR inh 35µM, AmpC detergent inconclusive
CCOc1ccc(NC(=O)CN2CC(c3ccccc3)CC2=O)cc1 (centres undefined)	AmpC no deterg 2.5µM
CCCOc1ccc(N2C(=O)CC(N3CCN(c4ccccc4F)CC3)C2=O)cc1 (centres undefined)	AmpC detergent inconclusive
CCc1c(C)c2ccc(O)c(CN3CCN(c4ccc(OC)cc4)CC3)c2oc1=O	none (no result: AmpC no deterg, AMA1-RON2 inh, RE007 growth inh)
CC(NS(C)(=O)=O)C(c1cccs1)N1CCN(C)CC1 (centres undefined)	none
COc1ccc2[nH]c3c(c2c1)CCNC3C (centres undefined)	none
COc1ccc(-c2[nH]c3ccccc3c2SCCNC(=O)c2ccc(S(=O)(=O)N(C)C)cc2)cc1	none (no result: AmpC no deterg, AMA1-RON2 inh, RE007 growth inh)
CC(=O)OCC1=C(C(=O)O)N2C(=O)[C@@H](NC(=O)Cc3ccccc3)[C@H]2SC1	none (no result: AmpC no deterg, Sm TGR inh, AmpC detergent)
